Out of some 190,000 compounds screened, about 810 (0.43%) were called active. What follows is part of a selection rich in actives, with near analogues and random picks from the rest. Unmarked numbers belong to inactive results. No stated cut-off is given here; in the data, active means inhibition above about 50%; inactive means the rest.

Chain of Mannose-6-phosphate isomerase (Homo sapiens) (P34949 whole entry, looked up): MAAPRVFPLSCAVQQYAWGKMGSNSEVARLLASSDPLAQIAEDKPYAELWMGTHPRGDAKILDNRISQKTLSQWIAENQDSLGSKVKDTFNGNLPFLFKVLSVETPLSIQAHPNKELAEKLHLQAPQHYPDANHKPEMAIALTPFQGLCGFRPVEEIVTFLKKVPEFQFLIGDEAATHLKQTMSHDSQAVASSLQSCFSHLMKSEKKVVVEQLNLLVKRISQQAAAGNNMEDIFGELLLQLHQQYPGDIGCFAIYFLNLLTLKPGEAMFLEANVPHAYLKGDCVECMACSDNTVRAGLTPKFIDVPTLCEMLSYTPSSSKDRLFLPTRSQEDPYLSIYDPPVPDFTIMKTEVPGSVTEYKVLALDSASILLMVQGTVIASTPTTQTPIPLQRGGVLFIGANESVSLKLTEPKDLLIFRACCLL

The assay has as its target Mannose-6-phosphate isomerase (Homo sapiens) (UniProt P34949). The experiment in a line: MPI enzyme activity inhibition – biochemical, fluorescence intensity, coupled assay, primary screen (AID 1209).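 Further: plate controls were DMSO vehicle for no effect and wells lacking substrate for full effect.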 Conditions: purified PMI enzyme, at 20 µM, active compounds read high.
`CCOC(=O)C1CCN(Cc2c(O)ccc3ccccc23)CC1`: the inhibition is 28.5%.
As for `CCOC(=O)c1c(C)oc2c1c1c(c3ccccc32)OCN(Cc2cccnc2)C1`, the inhibition was 71.9% (active).
For the molecule `COC(=O)c1ccc(Sc2ccc(C)cc2)c(N)c1`, the inhibition is 55% (active).
In the case of `O=[N+]([O-])c1cc(-c2ncccn2)cs1` it was -13.4%; in that of `Cn1cc2cc(NC(N)=S)ccc2n1`, 1.7%.
Turning to `O=C(CCCc1nc2ccccc2s1)Nc1ccccc1`, the inhibition was -15.5%.
Take `O=C(O)CCn1cc(/C=C2\SC(=S)NC2=O)c(-c2ccccc2)n1`: the inhibition is -4.7%.
Under `CCN(CC)C(=O)c1c(NC(=O)c2ccccc2)sc(C)c1C` stands -0.5%; under `CC(C)(C)c1ccc(C(=O)NNC(=S)NCC2CCCO2)cc1` (stereo not given), -0.9%.
Regarding `Cc1cccc(NCc2ccccc2O)c1C`, the inhibition was 29%.
For `Brc1cccc(-c2nnc3sc(CN4CCC5(CC4)OCCO5)cn23)c1`, the inhibition is 101% (active).
Under `COC(=O)c1c(-c2ccc(C)cc2)csc1NC(=O)C1CC=CCC1C(=O)O` (stereo not given) stands 7.7%; under `COc1ccc(NC(=O)Nc2ccccc2SC)c(OC)c1`, 16.5%.
On to `Cc1cc(C)n(-c2ccc(C(=O)Nc3cccc(S(=O)(=O)N(C)C)c3)cc2)n1`, for which the inhibition is 5.5%.
Take `COc1ccc(/C=N/Nc2cc(C)nc(N)n2)cc1`: the inhibition was 12.1%.
In the case of `CC(=O)Nc1ccc(C(=S)NCc2ccco2)cc1` it was 9.7%; in that of `S=C(NCCN1CCOCC1)N/N=C/c1ccccc1`, 2%; in that of `COc1ccc(C2(c3ccc(OC(C)=O)cc3OC(C)=O)CC(c3ccccc3)NC(=S)N2)cc1` (stereo not given), 63.8% (active).
As for `COc1cc(N=C2C(=O)N3c4c(cccc42)C(C)=CC3(C)C)cc(OC)c1`, the inhibition is 34.1%.
Under `Nc1cc(-c2ccncc2)c[nH]c1=O` stands 50.4% (active); under `CNC(=S)Nc1ccc(OC)c(OC)c1`, 7.4%; under `CC1=C(C(N)=O)C(c2cccs2)NC(=S)N1` (stereo not given), -11.8%.
On to `O=C(NCc1ccccc1)c1sc(=S)n2c1[nH]c(=O)c1ccccc12`, for which the inhibition was 4.9%.
Turning to `COc1ccc(C(=O)c2coc(-c3ccccc3C(=O)O)c2C(=O)O)cc1`, the inhibition was -8.2%.
Turning to `Cn1c(-c2cccc(Br)c2)n[nH]c1=O`, the inhibition is -8.4%.
On to `COc1ccc(OC)c(NC(=O)c2cc3c(=O)n4ccccc4nc3n2C)c1`, for which the inhibition is -10.9%.
In the case of `CC1(C)NC(=O)N(CCOCCOc2ccccc2-c2ccccc2)C1=O`, the inhibition is -2.9%.
In the case of `CCN1CCc2c(C#N)c(NCc3ccccc3)nc(N(CC)CC)c2C1` it was 3%; in that of `O=C(/C=C/c1ccc(Br)cc1)NC(=S)NNC(=O)c1ccco1`, -1.2%; in that of `Cc1ccc(NC(=O)C2=C(O)c3sccc3N(C)S2(=O)=O)cc1`, 1.9%.
In the case of `CC(C)NS(=O)(=O)c1ccc(OCC(=O)NC(C)c2ccccc2)cc1` (stereo not given), the inhibition is 2.2%.
For `COc1cc(C(=S)N2CCN(c3cccc(Cl)c3)CC2)ccc1O`, the inhibition was 58.8% (active).
Under `OCCNCc1cc(Br)ccc1OCc1ccc(Cl)cc1` stands 10.8%; under `O=C(CCNC(=O)c1ccco1)Nc1ccc(Cl)cc1`, 4.4%; under `CCCC(=O)N(c1ccc2oc(=O)sc2c1)S(=O)(=O)c1cccs1`, 3.6%.
Turning to `COc1ccc(C2CC2/C(C)=N/OC(=O)c2cccs2)cc1` (stereo not given), the inhibition was -5.4%.
Turning to `COc1ccc(-c2nc(SC(CC(=O)NCCN3CCOCC3)c3cccs3)n[nH]2)cc1` (stereo not given), the inhibition was 2.7%.
Consider `O=C(NCc1ccccc1)c1cnc(-c2ccccn2)nc1C(F)(F)F`, for which the inhibition was -3.7%.
`O=C(NC1CCCCC1)C(=S)N1CCOCC1`: the inhibition was 10.9%.
Turning to `O=C(Nc1ccc(F)cc1)c1ccc(Cn2cnnn2)cc1`, the inhibition is -9.3%.
In the case of `O=C1/C(=C/c2cccc([N+](=O)[O-])c2)CCc2ccccc21` it was 14.1%; in that of `Cc1ccc(C(=O)c2c(NC(=O)c3ccccc3)sc(C)c2C)cc1`, 59.8% (active).
Regarding `COc1ccc(C2C(C#N)=C(N)Oc3n[nH]c(C)c32)cc1Cn1cc([N+](=O)[O-])cn1` (stereo not given), the inhibition was 7.7%.
Take `CCN1C(=O)/C(=C2\SC(=S)N(c3c(C)n(C)n(-c4ccccc4)c3=O)C2=O)c2ccccc21`: the inhibition is 14.5%.
For `Cc1ccc(CCNc2ccccc2C)cn1`, the inhibition is -6.3%.
Under `O=C(NCCc1ccccc1)c1ccccc1NC(=O)C1CC=CCC1C(=O)O` (stereo not given) stands 5.2%; under `CCCn1c(NCc2ccco2)nc2c1c(=O)n(C)c(=O)n2C`, -8.2%; under `CNc1ccc2nnc(C(F)(F)C(F)(F)C(F)(F)F)n2n1`, -0.7%.
For `CCN(CC)S(=O)(=O)c1ccc(/C=C/C(=O)OCC(=O)Nc2ccc(C(N)=O)cc2)cc1`, the inhibition is -5.2%.
For the molecule `Oc1ccc(C=Nc2ccc3ncccc3c2)c(O)c1`, the inhibition is 68.4% (active).
Regarding `CC(C)(C)NC(=O)c1cc(-c2ccccc2)n[nH]1`, the inhibition is 70.1% (active).
Under `CCOc1cc(C(C#N)N2CCOCC2)ccc1OC` (stereo not given) stands 12%.
As to `Cc1ccccc1NC(=O)c1sc(NC(=O)COc2ccccc2)c(C#N)c1C`, the inhibition is 5.1%.
Regarding `O=C1CNC(=O)c2c(nc3n2CCC3)N1`, the inhibition is -20.3%.
In the case of `Nc1nc2c(s1)CCc1c-2cnn1-c1ccccc1` it was 86.9% (active); in that of `COc1cccc(C(c2sc3nc(C)nn3c2O)N2CCC3(CC2)OCCO3)c1` (stereo not given), 5.1%.
As for `Cc1oc2cc(O)ccc2c(=O)c1Oc1ccccc1`, the inhibition is 9.2%.
In the case of `Cc1c(C(=O)N2CCN(c3ccc(C(F)(F)F)cn3)CC2)oc2ccccc12`, the inhibition is 13.3%.
In the case of `COC(=O)C1=C(C(=O)OC)SC2(S1)C(C(=O)OC)=C(C(=O)OC)SC1=C2c2cc(C)ccc2NC1(C)C` it was 57% (active).
As to `CC(C)N(C(=O)Nc1ccc2nccnc2c1)C(C)C`, the inhibition was 65.4% (active).
On to `COCCn1c(SCCN2CCCCC2)nc2ccccc2c1=O`, for which the inhibition was 3.5%.
Take `Cc1c(N2C(=O)/C(=C3/C(=O)N(C)c4ccccc43)SC2=S)c(=O)n(-c2ccccc2)n1C`: the inhibition was 11.1%.
Under `COC(=O)c1c(-c2ccccc2)csc1NC(=O)C1CC=CCC1C(=O)O` (stereo not given) stands -6.8%.
On to `Cc1nnc(SCC(=O)c2ccc([N+](=O)[O-])cc2)s1`, for which the inhibition is 2.6%.
Regarding `Cc1cccc(OCC(=O)N/N=C\c2cn(C)c3ccccc23)c1`, the inhibition is 5.4%.
For the molecule `COc1ccc(NC(=O)c2ccc3nc[nH]c3c2)c(OC)c1`, the inhibition is 8.4%.
Regarding `CCCNc1nc2c(c(=O)n(C)c(=O)n2C)n1Cc1ccc(F)cc1`, the inhibition was 15.7%.
For `Cc1ccn2c(=O)cc(C)nc2c1`, the inhibition is 4.8%.
On to `COc1ccc(/C=C2\N=C(C)N(c3ccc(C(=O)O)cc3)C2=O)cc1OC`, for which the inhibition was -0.2%.
Take `CCC(C)(C)NC(=O)C(c1cccn1C)N(C(=O)Cn1nnc2ccccc21)c1ccccc1OC` (stereo not given): the inhibition is -6.8%.
Regarding `CCN1C(=O)CSc2ccc(C(=O)OC)cc21`, the inhibition was -2.3%.
Consider `COc1ccc(NS(=O)(=O)c2ccc(OCC(=O)N3CCOCC3)cc2)cc1`, for which the inhibition is 10.6%.
Under `CCN1CCN(S(=O)(=O)c2cc(OCC(=O)NC3CCCCC3)c(C)cc2Cl)CC1` stands 11.7%; under `Cc1cc2n(n1)SC(Nc1ccccc1)N2` (stereo not given), 24.7%; under `O=C(CSCC(=O)N1CCOCC1)Nc1ccccc1`, -11.1%.
As to `CC1(C)CC(=O)C(C2=NC(C)(C)Cc3ccccc32)=C(O)C1`, the inhibition is -4%.
Under `O=C1c2ccccc2C(=O)N1CN(C(=O)COc1ccccc1)c1ccccc1` stands 3.5%.
As for `CC(C)N1C(=O)S/C(=C/c2ccc(Sc3nc4ccccc4[nH]3)o2)C1=O`, the inhibition is 26.5%.
For `COc1ccc(/C=N/NC(=O)c2nn(-c3ccccc3)c(=O)c3c(N)scc23)cc1`, the inhibition was 60.7% (active).
For the molecule `COC(=O)Cc1c(C(=O)OC)nnn1-c1ccc(OC(F)(F)F)cc1`, the inhibition is -7.2%.
For the molecule `CN=C(c1ccc(C)cc1)n1c(=S)nc(-c2ccc(C)cc2)n(C)c1=S`, the inhibition is 37.7%.
Under `CCCCNC(=S)Nc1cccc2cnccc12` stands 5.6%; under `O=C(N/N=C/c1ccncc1)c1nc(-c2ccccc2)n2c1CCCCC2`, 5.7%.
Turning to `COCCNC(=O)NC1(C(F)(F)F)Oc2ccc(Cl)cc2O1` (stereo not given), the inhibition is 22.5%.
Regarding `Cc1ccc2cc(N)ccc2n1`, the inhibition is 45.2%.
As to `CCn1c(CNC(=O)Cc2ccc(OC)cc2)nnc1SCCOc1ccccc1`, the inhibition is -11.5%.
On to `Cc1cc(=O)c2ccccc2s1`, for which the inhibition was -2.5%.
In the case of `CCc1ccccc1NC(=O)N1CCC(NC(=O)C(Cc2ccccc2)NC(C)=O)CC1` (stereo not given) it was -12.4%; in that of `CCOc1ccc(CCNC(=O)COC(=O)c2cccc(OC)c2O)cc1OCC`, 5.3%.
Under `CCC(C)c1ccc(O)c(N)c1` (stereo not given) stands 26.6%; under `Cc1cc(/C=C(\C#N)C(N)=O)c(C)n1-c1ccc(N2CCOCC2)c([N+](=O)[O-])c1`, 3.6%; under `Cc1nnc(N/N=C/c2ccc(-c3ccc(Br)cc3)o2)n1N`, -11.5%.
As to `O=C(O)CCCC(=O)Nc1ccc(OCc2nc3ccccc3s2)cc1`, the inhibition was 58.3% (active).
For the molecule `COC(=O)Cc1c(C(=O)OC)nnn1-c1cccc(C(F)(F)F)c1`, the inhibition is 75.8% (active).
As to `COC(=O)c1sc(=S)n(-c2ccccc2OC)c1N`, the inhibition was 0.3%.
In the case of `O=c1cnnc(Nc2cccc(C(F)(F)F)c2)[nH]1` it was -10.6%; in that of `O=C(O)/C(=C/c1ccco1)c1ccccc1`, -8%.
Take `COc1ccccc1NS(=O)(=O)c1cc(NC(=O)C2CCCC2)ccc1N1CCOCC1`: the inhibition was 55.7% (active).
Regarding `O=C(Nc1ccc2c(c1)OC1(CCCC1)O2)C1CC1`, the inhibition was 0.2%.
`Cc1c(C(=O)N/N=C/c2ccccc2)[nH]c2ccc(Cl)cc12`: the inhibition was 2.8%.

The record behind these values is PubChem BioAssay AID1209 (Sanford-Burnham Center for Chemical Genomics, 2008).
